miR-122 inh – activators of miR-122 sensor in Huh7 cells; Huh7 psiCHECK-miR122 Renilla luciferase sensor, 48 h; activation, % at 12.5 µM; hit rate 0.14% among 340,000; AID 623901;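 active = mean activation of 30% or more, with every replicate also reaching 30%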;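 note: higher luciferase signal means stronger suppression of miR-122 activity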
Hits are given with their value; – = inactive. Only a selection was taken, and hits are over-represented in it overall.

SMILES	miR-122 inh
C[C@H]1CN([C@@H](C)CO)C(=O)c2cc(C#CCc3ccccc3)cnc2O[C@H]1CN(C)Cc1cccc(C(=O)O)c1	–
CC(C)CC#Cc1ccc2c(c1)O[C@H](CN(C)C(=O)c1ccccc1)[C@H](C)CN([C@H](C)CO)S2(=O)=O	42
COCC(=O)Nc1ccc2c(c1)OC[C@@H](C)N(C(C)=O)C[C@H](C)[C@H](OC)CN(C)C2=O	–
C[C@H]1CN([C@@H](C)CO)S(=O)(=O)c2ccc(C#Cc3ccncc3)cc2O[C@@H]1CN(C)C(=O)C1CCCCC1	–
C[C@H]1CN([C@@H](C)CO)C(=O)c2cc(-c3ccncc3)cnc2O[C@@H]1CN(C)C(=O)C1CCOCC1	–
CCCNC(=O)N1C[C@@H](C)[C@@H](OC)CN(C)C(=O)c2cc(NS(=O)(=O)CC)ccc2OC[C@H]1C	–
CO[C@H]1CN(C)C(=O)c2ccc(NC(=O)Nc3ccc(F)cc3)cc2OC[C@H](C)NC[C@H]1C	–
C[C@@H]1CN([C@@H](C)CO)S(=O)(=O)c2ccc(-c3ccc(C(=O)N(C)C)cc3)cc2O[C@@H]1CN(C)C(=O)C1CCOCC1	–
C[C@H]1CN([C@@H](C)CO)S(=O)(=O)c2ccc(-c3cccc(C#N)c3)cc2O[C@H]1CN(C)Cc1ccccn1	–
COc1ccc(S(=O)(=O)N(C)C[C@@H]2Oc3cc(-c4ccccc4OC)ccc3S(=O)(=O)N([C@@H](C)CO)C[C@H]2C)cc1	–
CCCN(C)C[C@@H]1Oc2cc(C#CC3(O)CCCC3)ccc2S(=O)(=O)N([C@H](C)CO)C[C@@H]1C	–
COc1ccccc1C(=O)Nc1ccc2c(c1)C(=O)N(C)[C@H]1CC[C@H](CC(=O)NCc3ccc(Cl)c(Cl)c3)O[C@H]1CO2	–
C[C@@H]1CN([C@@H](C)CO)S(=O)(=O)c2ccc(-c3cccc(C#N)c3)cc2O[C@H]1CN(C)C(=O)Nc1ccccc1F	–
COc1ccc(C#Cc2ccc3c(c2)O[C@@H](CN(C)C(=O)CN2CCOCC2)[C@@H](C)CN([C@H](C)CO)S3(=O)=O)cc1	36
C[C@H]1CN([C@@H](C)CO)S(=O)(=O)c2ccc(-c3cccc(C#N)c3)cc2O[C@@H]1CN(C)C(=O)Nc1ccccc1F	–
COc1cccc(N2CCN(c3ncnc4c3[nH]c3ccc(F)cc34)CC2C)c1 (stereo not drawn)	32
CCS(=O)(=O)Nc1ccc2c(c1)C(=O)N(C)C[C@@H](OC)[C@H](C)CN(CC1CCCC1)[C@H](C)CO2	38
CCCCCCOc1ccc(/C(C)=N/NC2=NCCN2)cc1	65
CCCNC(=O)Nc1ccc2c(c1)OC[C@H](C)N(C)C[C@H](C)[C@@H](OC)CN(C)C2=O	–
C[C@H](CO)N1C[C@H](C)[C@H](CN(C)C(=O)c2cccc(F)c2)Oc2ncc(/C=C/c3ccccc3)cc2C1=O	–
CC(C)C#Cc1cnc2c(c1)C(=O)N([C@H](C)CO)C[C@H](C)[C@H](CN(C)C(=O)CC1CC1)O2	–
COc1ccc(C#Cc2ccc3c(c2)O[C@H](CN(C)C(=O)CN2CCOCC2)[C@H](C)CN([C@@H](C)CO)S3(=O)=O)cc1	54
C/C=C/c1ccc2c(c1)O[C@H](CN(C)C(=O)Nc1ccc(OC)cc1)[C@H](C)CN([C@@H](C)CO)S2(=O)=O	–
Cc1ccccc1-c1cnc2c(c1)C(=O)N([C@H](C)CO)C[C@@H](C)[C@H](CN(C)Cc1ccccc1F)O2	–
COc1ccc(NC(=O)N(C)C[C@H]2Oc3ncc(C4=CCCC4)cc3C(=O)N([C@@H](C)CO)C[C@@H]2C)cc1	–
SMILES	miR-122 inh
COc1ccc(NC(=O)N(C)C[C@@H]2Oc3cc(C#CCC(C)C)ccc3S(=O)(=O)N([C@@H](C)CO)C[C@@H]2C)cc1	43
N#C/C(=C\c1ccc(N2CCOCC2)o1)C(=O)NCC1CCCO1 (stereo not drawn)	36
C[C@H](CO)N1C[C@H](C)[C@H](CN(C)C(=O)Nc2ccccc2)Oc2ncc(C#Cc3ccc(F)cc3)cc2C1=O	–
Cc1noc(C)c1NC(=O)N(C)C[C@H]1Oc2cc(C#CCC(C)C)ccc2S(=O)(=O)N([C@H](C)CO)C[C@H]1C	–
Cc1oc(-c2ccc(Cl)cc2)nc1CN1CCCC(C(=O)NCc2ccco2)C1 (stereo not drawn)	39
C[C@H](CO)N1C[C@H](C)[C@@H](CN(C)C(=O)CC2CC2)Oc2ncc(C#CCC3CCCC3)cc2C1=O	–
C[C@@H]1CN([C@H](C)CO)C(=O)c2cc(-c3ccc(F)cc3)cnc2O[C@@H]1CN(C)Cc1ccccn1	–
O=S(=O)(Nc1cccc2ncccc12)c1cccs1	–
C[C@H](O)C#Cc1ccc2c(c1)O[C@@H](CN(C)C)[C@H](C)CN([C@@H](C)CO)S2(=O)=O	–
CCCC#Cc1ccc2c(c1)O[C@@H](CN(C)S(C)(=O)=O)[C@H](C)CN([C@@H](C)CO)S2(=O)=O	–
C[C@@H]1CN([C@@H](C)CO)C(=O)c2cc(Br)cnc2O[C@@H]1CN(C)CC1CCOCC1	–
COCC#Cc1ccc2c(c1)O[C@H](CN(C)C(C)=O)[C@@H](C)CN([C@H](C)CO)S2(=O)=O	–
C[C@H]1CN([C@@H](C)CO)C(=O)c2cc(-c3ccc(F)cc3)cnc2O[C@@H]1CN(C)Cc1ccc(C(=O)O)cc1	–
C[C@H](O)C#Cc1ccc2c(c1)O[C@@H](CN(C)Cc1ccc(-c3ccccc3)cc1)[C@H](C)CN([C@H](C)CO)S2(=O)=O	45
C[C@H](CO)N1C[C@H](C)[C@@H](CN(C)C(=O)Nc2ccccc2)Oc2cc(-c3cccc(C(=O)N(C)C)c3)ccc2S1(=O)=O	–
CCn1c(CCNC(=O)c2ccc(OC)cc2)nnc1SCC(=O)Nc1ccccc1F	–
CCC(=O)N1C[C@@H](C)[C@H](OC)CN(C)C(=O)c2ccc(NS(C)(=O)=O)cc2OC[C@H]1C	–
C[C@H](CO)N1C[C@H](C)[C@H](CN(C)C(=O)c2cccnc2)Oc2ncc(/C=C/c3ccccc3)cc2C1=O	–
C[C@H](CO)N1C[C@H](C)[C@@H](CN(C)Cc2cccc(C(=O)O)c2)Oc2ncc(/C=C/c3ccccc3)cc2C1=O	–
COCC(=O)N(C)C[C@H]1Oc2cc(C#Cc3cccnc3)ccc2S(=O)(=O)N([C@H](C)CO)C[C@H]1C	51
CO[C@@H]1CN(C)C(=O)c2cc(NC(=O)C3CCOCC3)ccc2OC[C@H](C)N(C)C[C@@H]1C	–
CC(C)CC#Cc1ccc2c(c1)O[C@H](CN(C)C(=O)c1ccccc1)[C@@H](C)CN([C@@H](C)CO)S2(=O)=O	–
CC(C)C#Cc1ccc2c(c1)O[C@@H](CN(C)C(=O)CN(C)C)[C@H](C)CN([C@@H](C)CO)S2(=O)=O	–
CCCC#Cc1cnc2c(c1)C(=O)N([C@@H](C)CO)C[C@@H](C)[C@@H](CN(C)C(=O)C1CC1)O2	–
Cc1ccc(-c2cnc3c(c2)C(=O)N([C@@H](C)CO)C[C@H](C)[C@@H](CN(C)C(=O)Cc2cccnc2)O3)cc1	–
SMILES	miR-122 inh
COc1ccc(-c2cnc3c(c2)C(=O)N([C@H](C)CO)C[C@H](C)[C@H](CN(C)C(=O)C2CCOCC2)O3)cc1	–
CO[C@H]1CN(C)C(=O)c2cc(NC(=O)Cc3ccccc3)ccc2OC[C@H](C)N(C)C[C@@H]1C	–
C[C@@H]1CN([C@@H](C)CO)C(=O)c2cc(-c3cccnc3)cnc2O[C@@H]1CN(C)S(C)(=O)=O	–
C[C@@H]1CN([C@H](C)CO)C(=O)c2cc(/C=C/c3ccccc3)cnc2O[C@H]1CN(C)C(=O)C1CCOCC1	–
C[C@H](CO)N1C[C@H](C)[C@@H](CN(C)CC2CCOCC2)Oc2ncc(-c3ccc(C#N)cc3)cc2C1=O	–
COc1cccc(C#Cc2ccc3c(c2)O[C@H](CN(C)C(=O)c2ccccn2)[C@@H](C)CN([C@@H](C)CO)S3(=O)=O)c1	–
